This passage reports growth results from PubChem BioAssay (NCI).

Among the test systems are NCI-H23 lung; NCI-H322M lung; HOP-62 NSCLC; NCI-H460 lung; HOP-92 NSCLC; NCI-H522 lung; A549/ATCC NSCLC; 786-0 renal; COLO 205 colon; DU-145 prostate; K-562 leukemia; MALME-3M melanoma; MDA-MB-231 breast; RXF 393 renal; SF-268 CNS; SF-295 CNS; SF-539 CNS; UACC-257 melanoma; M14 melanoma; HCT-15 colon.
Holding throughout (assay): NCI-60 one-dose screen, 48 h (100 = growth as untreated, 0 = no growth, -100 = all killed)
What all share (details): 10 µM unless noted

About 83,000 compounds went through this panel and 20% of them were active in at least one assay; those are over-represented in the sample as a whole.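 A percent growth of 40 corresponds to 60% growth inhibition; 0 means no net growth; -100 means all cells died. Active threshold: below 10.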 Unmarked numbers belong to inactive results. Active and inactive are the calls of the source.

Consider `COc1cc2cc3c(=O)n4c(cc5cc(OC)ncc54)c(=O)n3c2cn1`, for which the growth in the test with NCI-H23 lung is 101%; in the test on NCI-H322M lung it was 97.4%; with HOP-62 NSCLC it was 95.3%; in the test with NCI-H460 lung it was 107%; in the test on HOP-92 NSCLC it was 114%; in the test on NCI-H522 lung it was 99.2%. For the same compound, the growth in the test with A549/ATCC NSCLC was 102%; in the test with 786-0 renal it was 99.1%; with COLO 205 colon, 114%; with DU-145 prostate it was 106%; in the test with K-562 leukemia, 102%; in the test on MALME-3M melanoma, 93.1%. In addition, the growth was 109% in the test on MDA-MB-231 breast; 106% in the test on RXF 393 renal; 102% in the test on SF-268 CNS; 87.7% with SF-295 CNS; 106% in the test on SF-539 CNS; 110% in the test with UACC-257 melanoma. Further, the growth with M14 melanoma is 105%; in the test with HCT-15 colon, 106%.
As to `CCN1C(=O)N(c2ccccc2)C2Nn3c(s/c(=C4\C(=O)N(C(C)C)c5ccccc54)c3=O)=NC21` (stereo not given), the growth with NCI-H23 lung was 104%; in the test on NCI-H322M lung it was 108%; in the test on HOP-62 NSCLC it was 98.5%; in the test on NCI-H460 lung, 108%; in the test on HOP-92 NSCLC, 113%; with NCI-H522 lung, 92.1%. In addition, the growth was 104% in the test with A549/ATCC NSCLC; 101% with 786-0 renal; 111% with COLO 205 colon; 120% with DU-145 prostate; 100% with K-562 leukemia; 98.7% in the test with MALME-3M melanoma. For the same compound, the growth in the test with MDA-MB-231 breast is 99.4%; in the test with RXF 393 renal, 112%; with SF-268 CNS, 98.7%; with SF-295 CNS, 98.4%; with SF-539 CNS, 100%; with UACC-257 melanoma it was 104%. Besides, the figures for the growth in the test with M14 melanoma and in the test on HCT-15 colon were 109% and 108%, respectively.
Regarding `COc1cc(C2C3=C(COC3=O)N(CCO)c3cc4c(cc32)CCC4)cc(OC)c1O` (stereo not given), the growth is 45.1% in the test on NCI-H23 lung; 53.1% in the test on NCI-H322M lung; 41.2% with HOP-62 NSCLC; -22.7% (active) in the test with NCI-H460 lung; 97.5% in the test with HOP-92 NSCLC; -24.5% (active) with NCI-H522 lung. The growth is 18.1% in the test on A549/ATCC NSCLC; 27% in the test on 786-0 renal; 13.6% with COLO 205 colon; -25.8% (active) with DU-145 prostate; 14.7% in the test with K-562 leukemia; 54.7% in the test with MALME-3M melanoma. Also, the growth with MDA-MB-231 breast was 18%; in the test with RXF 393 renal, -35.8% (active); with SF-268 CNS, 43.6%; in the test on SF-295 CNS it was -2.29% (active); in the test with SF-539 CNS, -22.6% (active); with UACC-257 melanoma it was 36.2%. Further, the growth in the test with M14 melanoma was 1.16% (active); in the test with HCT-15 colon, 17.9%.
For `CCOC(=O)c1cc2c(n1Cc1cc(OC)cc(OC)c1)-c1oncc1CCC2`, the growth in the test on NCI-H23 lung was 23.7%; in the test with NCI-H322M lung it was 28%; with HOP-62 NSCLC, 50.4%; with NCI-H460 lung, 6.91% (active); with HOP-92 NSCLC, 57.5%; in the test with NCI-H522 lung, -19.1% (active). The growth in the test on A549/ATCC NSCLC is 26.6%; in the test with 786-0 renal, 41.9%; with COLO 205 colon, -54.8% (active); in the test on DU-145 prostate, 15.6%; with K-562 leukemia, 7.66% (active); in the test on MALME-3M melanoma it was 8.25% (active). Also, the growth was 15.5% in the test with MDA-MB-231 breast; 18.6% with RXF 393 renal; 33.5% with SF-268 CNS; -16.6% (active) with SF-295 CNS; 2.3% (active) with SF-539 CNS; 52.9% in the test with UACC-257 melanoma. The growth with M14 melanoma was 25.3%; in the test with HCT-15 colon it was 24.2%.
Consider `CCN1CCN(c2cc(C)c3cc(NC(=O)c4ccc(OC)c(OC)c4)ccc3n2)CC1`, for which the growth with NCI-H23 lung is 58.2%; with NCI-H322M lung, 50.7%; with HOP-62 NSCLC, 50.7%; in the test with NCI-H460 lung it was 25.4%; in the test on HOP-92 NSCLC, 56.4%; in the test with NCI-H522 lung, 51.8%. For the same compound, the growth with A549/ATCC NSCLC was 33.3%; in the test with 786-0 renal, 49%; in the test on COLO 205 colon it was 11.9%; with DU-145 prostate, 34.5%; in the test on K-562 leukemia, 7.23% (active); in the test on MALME-3M melanoma, 39.7%. The growth is 47.9% with MDA-MB-231 breast; 31.1% with RXF 393 renal; 50.8% with SF-268 CNS; 32% in the test with SF-295 CNS; 45.2% in the test with SF-539 CNS; 57.9% in the test on UACC-257 melanoma. For the same compound, the growth with M14 melanoma is 30.2%; in the test on HCT-15 colon it was 30.3%.
As to `O=C(c1nc2ccccc2[nH]1)C1C(c2ccc([N+](=O)[O-])cc2)C2CC3CCCCC3N2[C@@]12C(=O)Nc1cc(Cl)ccc12` (stereo not given in full), the growth in the test with NCI-H23 lung is 26.2%; in the test with NCI-H322M lung it was 47.6%; in the test on HOP-62 NSCLC, 41.3%; in the test on NCI-H460 lung, 11.2%; in the test with HOP-92 NSCLC, 20.1%; with NCI-H522 lung, 34.7%. The growth was 18.5% in the test with A549/ATCC NSCLC; 38.5% in the test with 786-0 renal; 22.2% in the test on COLO 205 colon; 51.3% in the test with DU-145 prostate; 12.2% with K-562 leukemia; 15% with MALME-3M melanoma. Further, the growth with MDA-MB-231 breast was 26.6%; in the test on RXF 393 renal it was 14.7%; in the test on SF-268 CNS it was 41.3%; in the test on SF-295 CNS, 16.5%; in the test with SF-539 CNS, 40.4%; in the test on UACC-257 melanoma it was 25.7%. For the same compound, the growth in the test on M14 melanoma was 21.2%; in the test with HCT-15 colon it was 11%.
`COc1ccc(Cn2c(Br)c3c(c2-c2cc(OC)c(OC)c(OC)c2)CCc2sc(NC(=O)c4ccc(OC)cc4)nc2-3)cc1`: the growth was 91.9% with NCI-H23 lung; 69.3% in the test on NCI-H322M lung; 106% in the test on HOP-62 NSCLC; 98% in the test with NCI-H460 lung; 89.1% in the test with HOP-92 NSCLC; 85.4% in the test with NCI-H522 lung. Besides, the growth was 94.2% in the test on A549/ATCC NSCLC; 89.8% in the test on 786-0 renal; 107% in the test with COLO 205 colon; 102% with DU-145 prostate; 84.6% with K-562 leukemia; 86.1% in the test on MALME-3M melanoma. In addition, the growth with MDA-MB-231 breast was 87.1%; in the test with RXF 393 renal it was 91.9%; with SF-268 CNS, 78.6%; in the test on SF-295 CNS it was 67.8%; in the test with SF-539 CNS it was 100%; in the test on UACC-257 melanoma it was 116%. For the same compound, the growth is 97.4% in the test on M14 melanoma and 98.3% in the test on HCT-15 colon.
With `Cc1ccc(NCCNCC(O)CO)c2c(=O)c3ccccc3sc12` (stereo not given), the growth in the test with NCI-H23 lung was 29.6%; in the test with NCI-H322M lung it was 25.1%; in the test on HOP-62 NSCLC, 20.3%; with NCI-H460 lung, -66.3% (active); in the test on HOP-92 NSCLC it was -2.88% (active); in the test with NCI-H522 lung, 26.6%. The growth in the test with A549/ATCC NSCLC was -2.08% (active); with 786-0 renal it was 27.1%; with COLO 205 colon it was -87.2% (active); in the test on DU-145 prostate, 11.9%; in the test with K-562 leukemia it was -13.4% (active); in the test with MALME-3M melanoma it was -12.4% (active). For the same compound, the growth in the test on MDA-MB-231 breast is -15.9% (active); with RXF 393 renal, 13.8%; in the test on SF-268 CNS, 29.3%; with SF-295 CNS, 25.4%; with SF-539 CNS, 47.3%; in the test with UACC-257 melanoma, 6.52% (active). Also, the growth with M14 melanoma is -71% (active); in the test on HCT-15 colon, -37.2% (active).
